# Reference: PubChem BioAssay AID686996 (Broad Institute, 2013)
# Several values for one entry are separate records, joined by “and”; a condition that tells them apart may be missing. Identical values can stand only once. In all, about 350,000 compounds went through this assay and about 1,900 (0.54%) were called active.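 How the source made its calls: active means mean inhibition across replicates at least about 35%, with every replicate also reaching that limit (limit read from the data); inconclusive means only one of the two criteria met; inactive means neither criterion met.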 This excerpt belongs to a sample that is enriched for actives. More than one record can exist for a structure, and the calls need not agree.
# Target: Caspase-6 (Homo sapiens) (UniProt P55212)
# Sequence (P55212 24-179 limits assumed): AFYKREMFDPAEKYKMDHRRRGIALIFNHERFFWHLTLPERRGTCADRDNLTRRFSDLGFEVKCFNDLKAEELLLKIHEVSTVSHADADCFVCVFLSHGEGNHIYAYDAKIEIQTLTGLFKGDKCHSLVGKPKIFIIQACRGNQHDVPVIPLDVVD
# Sequence (P55212 194-293 limits assumed): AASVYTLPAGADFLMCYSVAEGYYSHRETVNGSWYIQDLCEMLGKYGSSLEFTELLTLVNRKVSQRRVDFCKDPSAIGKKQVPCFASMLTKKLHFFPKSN
# Experiment: inhibition of CASP6 peptide cleavage – biochemical, VEID-R110 fluorescence, single point, set 2, primary screen (AID 686996);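 further: 0% = median of neutral control wells and 100% = no fluorescence left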
# Settings: purified caspase-6, Z-VEID-R110 cleavage fluorescence; at 12.5 µM; stronger effect = higher value
row,Compound,inhibition
1,CC(=O)N1[C@@H](CO)[C@@H](c2ccc(C3=CCCC3)cc2)C12CN(C(=O)C1CC1)C2,0.171% (inactive)
2,CCCN1[C@H](C(=O)N[C@H](C)c2ccccc2)[C@@H](CO)[C@@H]2Cn3c(ccc(-c4ccccc4)c3=O)[C@@H]21,-1.76% (inactive)
3,COCC#Cc1cnc2c(c1)C(=O)N([C@H](C)CO)C[C@H](C)[C@H](CN(C)C(=O)Nc1ccccc1OC)O2,0.658% (inactive)
4,CCO[C@@H]1OC(C(=O)N2CCOCC2)=C[C@H](C)[C@H]1CCCO,-0.276% (inactive)
5,COc1ccc(Cl)cc1N(CC(=O)N1CCCCC1)S(C)(=O)=O,5.56% (inactive)
6,COc1ccc2c3c([nH]c2c1)[C@H](CO)N(Cc1nccs1)CC31CCN(Cc2cccnc2)CC1,1.89% (inactive)
7,CCCNC(=O)[C@@H]1[C@@H](CO)[C@@H]2Cn3c(ccc(-c4ccccc4F)c3=O)[C@H]1N2CC1CC1,0.74% (inactive)
8,O=C(O)CCn1c(O)c(C=C2N=c3ccccc3=N2)sc1=S,35.5% (active)
9,CCO[C@H]1OC(C(=O)N2CCCCCCC2)=C[C@@H](c2ccc(C(F)(F)F)cc2)[C@@H]1CCCO,-1.98% (inactive) and 3.38% (inactive)
10,O=S(=O)(N[C@H]1CC[C@@H](CCNS(=O)(=O)c2ccccc2Cl)O[C@@H]1CO)c1ccccc1,1.46% (inactive)
11,O=C(C[C@@H]1CC[C@H]2[C@@H](COC[C@H](O)CN2C(=O)Nc2ccccc2)O1)NCCc1ccncc1,2.19% (inactive)
12,O=C(C[C@H]1CC[C@@H](NC(=O)c2ccncc2)[C@@H](CO)O1)Nc1ccccc1,1.11% (inactive)
13,C[C@@H]1CCCCO[C@H](CN(C)S(=O)(=O)c2cccs2)[C@H](C)CN([C@@H](C)CO)C(=O)c2cc(NC(=O)Nc3ccc4c(c3)OCO4)ccc2O1,-0.622% (inactive)
14,C[C@H](CO)N1C[C@H](C)[C@@H](CN(C)C(=O)Nc2ccc3c(c2)OCO3)OCCCC[C@H](C)Oc2ccc(NS(=O)(=O)c3cn(C)cn3)cc2C1=O,-1.24% (inactive)
15,C[C@@H]1CN([C@H](C)CO)C(=O)Cc2cc(NC(=O)Cc3ccccc3)ccc2O[C@H]1CN(C)S(=O)(=O)c1cccs1,-1.84% (inactive)
16,C[C@H](CO)N1C[C@H](C)[C@H](CN(C)Cc2ccc(C(F)(F)F)cc2)Oc2ccc(NC(=O)CCCCCC(=O)Nc3ccccc3N)cc2CC1=O,1.34% (inactive)
17,CCCN1C[C@@H](C)[C@@H](OC)CN(C)C(=O)c2cc(NC(=O)NC3CCCCC3)ccc2OC[C@H]1C,0.443% (inactive)
18,O=C(Nc1cccc(F)c1)c1cc(-c2ccco2)nc2ccccc12,-7.91% (inactive)
19,CC(C)NC(=O)N(C)C[C@H]1Oc2ncc(C#CC3CC3)cc2C(=O)N([C@H](C)CO)C[C@@H]1C,-0.116% (inactive)
20,Cc1c(C(=O)Nc2ccccc2)sc2nc3n(c(=O)c12)CCCCC3,14.7% (inactive)
21,Oc1c(Cl)cc(Cl)c(Cl)c1Cc1c(O)c(Cl)cc(Cl)c1Cl,45.1% (active)
22,Cc1ccc(S(=O)(=O)CCC(=O)OCC(=O)NCCc2ccc(S(N)(=O)=O)cc2)cc1,1.6% (inactive)
23,C[C@H](O)C#Cc1ccc([C@@H]2[C@H](CO)N3CCCCN(CC4CC4)C[C@@H]23)cc1,4.05% (inactive)
24,O=C(Nc1ccc(F)cc1)N[C@@H]1CC[C@H](CC(=O)N2CCCCC2)O[C@H]1CO,1.55% (inactive)
25,O=C(C1CCCC1)N1CC(=O)N2[C@H](C1)[C@@H](c1ccc(-c3cccnc3)cc1)[C@@H]2CO,-0.455% (inactive)
26,COc1ccc(OC)c(NC(=O)Cc2cccs2)c1,25.5% (inactive)
27,C[C@@H]1CCCCO[C@@H](CN(C)C(=O)Nc2ccc(C(F)(F)F)cc2)[C@H](C)CN([C@H](C)CO)C(=O)c2cc(NC(=O)c3ccccc3)ccc2O1,-0.72% (inactive)

row,Compound,inhibition
1,CCC(=O)N1CCC2(CC1)CN(Cc1ccc(Cl)cc1)[C@@H](CO)c1[nH]c3cc(OC)ccc3c12,1.51% (inactive)
2,C[C@@H]1CCCCO[C@@H](CN(C)Cc2ccccc2)[C@H](C)CN([C@H](C)CO)C(=O)c2cc(NS(=O)(=O)c3cccs3)ccc2O1,-0.17% (inactive)
3,O=C(Nc1cccc(F)c1)c1coc(=O)c(Br)c1,51.7% (active)
4,C=CCn1c(=S)[nH]c2scc(-c3ccco3)c2c1=O,80.7% (active)
5,CCOc1ccc(CCNC(=O)Nc2ccccc2)cc1OCC,-1.26% (inactive)
6,CCC(=O)N1CCCCN2[C@H](C1)[C@@H](c1ccc(C#CCOC)cc1)[C@@H]2CO,-1.73% (inactive)
7,C[C@H]1CN([C@@H](C)CO)S(=O)(=O)c2ccc(-c3ccncc3)cc2O[C@H]1CN(C)S(C)(=O)=O,-2.14% (inactive)
8,O=C1C[C@@](C(=O)NCC(F)(F)F)(c2ccc([N+](=O)[O-])cc2)[C@@H](c2ccc(CO)cc2I)N1C1CCCCC1,2.45% (inactive)
9,C[C@H](CO)N1C[C@H](C)[C@H](CN(C)Cc2ccc(C(=O)O)cc2)Oc2ncc(-c3ccccc3)cc2C1=O,-1.47% (inactive)
10,O=S(=O)(Nc1ccccc1Cl)c1cccc2nsnc12,51.3% (active)
11,CCO[C@H]1OC(C(=O)N2CCOCC2)=C[C@@H](c2ccc3c(c2)OCO3)[C@@H]1CCCO,38.4% (active) and 1.81% (inactive)
12,O=C(OCC(=O)N1CCN(c2ccccc2)CC1)c1ccc([N+](=O)[O-])s1,22% (inactive)
13,Oc1ccc(N=Cc2c(O)ccc3ccccc23)cc1,36.4% (active)
14,C[C@H]1CCCCO[C@H](CN(C)C(=O)Nc2ccccc2)[C@@H](C)CN([C@@H](C)CO)C(=O)c2cc(NC(=O)c3ccncc3)ccc2O1,-0.544% (inactive)
15,C[C@@H]1CN([C@@H](C)CO)S(=O)(=O)c2ccc(C3=CCCCC3)cc2O[C@@H]1CN(C)C(=O)CN(C)C,0.621% (inactive)
16,COc1ccc(S(=O)(=O)Nc2cccc3c2O[C@H](CN(C)Cc2ccc4c(c2)OCO4)[C@H](C)CN([C@@H](C)CO)C3=O)cc1,0.634% (inactive)
17,Cc1n[nH]c(=O)nc1N/N=C/c1cccs1,0.991% (inactive)
18,C[C@@H]1CN([C@H](C)CO)C(=O)c2cc(C#CC3CC3)cnc2O[C@@H]1CN(C)Cc1ccccn1,-0.477% (inactive)
19,CC1(C(=O)Nc2ccc3c(c2)OCCO3)CN(S(C)(=O)=O)CC(=O)N1Cc1cccc(F)c1 (stereo not drawn),1.36% (inactive)
20,CO[C@H]1CN(C)C(=O)c2ccc(NC(=O)C3CC3)cc2OC[C@@H](C)N(Cc2ccc(F)cc2)C[C@@H]1C,3.32% (inactive)
21,O=C(N[C@H]1CC[C@H](CCNS(=O)(=O)c2ccc(F)cc2)O[C@H]1CO)C1CCCC1,2.12% (inactive)
22,CC1CCCN(C(=O)c2cc(-c3ccco3)nc3ccccc23)C1 (stereo not drawn),2.88% (inactive)
23,C[C@@H]1CN([C@@H](C)CO)C(=O)c2cc(NC(=O)Nc3ccc4c(c3)OCO4)ccc2O[C@@H](C)CCCCO[C@@H]1CN(C)S(=O)(=O)c1cccs1,-0.287% (inactive)
24,Cc1ccc(S(=O)(=O)/N=C2\C=C(NS(=O)(=O)c3ccc(C)cc3)C(=O)c3ccccc32)cc1,62.8% (active)
25,Cc1cccc(-c2ccc(C3[C@@H]4CN(C(=O)Nc5ccc(C(F)(F)F)cc5)C[C@H]3N4)cc2)c1 (stereo partly drawn),17.5% (inactive) and -2.54% (inactive)
26,O=c1nc(N/N=C/c2ccco2)cn[nH]1,55.7% (active)
